BCLXL inh: inhibitors of human Bcl-xL, primary screen, biochemical, fluorescence polarization, HTS. Bcl-2-like protein 1 (Homo sapiens), Q07817. GST-Bcl-xL / FITC-Bim BH3 peptide fluorescence polarization. inhibition, % at 10.9 µM. 320,000 compounds, 0.7% hits;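 active means inhibition above the mean of all tested compounds plus 3 SD, cutoff set per campaign, cut at about 30% in these data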;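 further: inhibitors lower millipolarization by displacing the labeled peptide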
MEX-5 binding: MEX-5 zinc finger RNA-binding disruptors – biochemical, C. elegans, fluorescence polarization, MLPCN library, primary screen | 300,000 compounds, 0.38% hits | MEX-5/FITC-TCR2 RNA binding; active compounds read low | Zinc finger protein mex-5 (Caenorhabditis elegans), Q9XUB2 | activity score (negative = inhibition of binding), % at 10 µM;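 active means inhibition past about -25% in most replicates, and total fluorescence under double the plate's negative control median, limit read from the data; inconclusive means replicates evenly split on the limit, or fluorescence at least double controls; inactive means too little inhibition in most replicates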
GLD-1 RNA inh: GLD-1/TGE RNA complex disruptors, primary screen, biochemical, fluorescence polarization. inhibition, % at 5.96 µM. 320,000 compounds, 0.44% hits. purified GLD-1 + fluorescein TGE RNA. Female germline-specific tumor suppressor gld-1 (Caenorhabditis elegans), Q17339. AID 2280, 2010;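 active means percent inhibition above a per-plate cutoff, the plate mean of test compounds plus 3 SD, cut at about 30% in these data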
Target sequence (Q17339 whole entry, looked up): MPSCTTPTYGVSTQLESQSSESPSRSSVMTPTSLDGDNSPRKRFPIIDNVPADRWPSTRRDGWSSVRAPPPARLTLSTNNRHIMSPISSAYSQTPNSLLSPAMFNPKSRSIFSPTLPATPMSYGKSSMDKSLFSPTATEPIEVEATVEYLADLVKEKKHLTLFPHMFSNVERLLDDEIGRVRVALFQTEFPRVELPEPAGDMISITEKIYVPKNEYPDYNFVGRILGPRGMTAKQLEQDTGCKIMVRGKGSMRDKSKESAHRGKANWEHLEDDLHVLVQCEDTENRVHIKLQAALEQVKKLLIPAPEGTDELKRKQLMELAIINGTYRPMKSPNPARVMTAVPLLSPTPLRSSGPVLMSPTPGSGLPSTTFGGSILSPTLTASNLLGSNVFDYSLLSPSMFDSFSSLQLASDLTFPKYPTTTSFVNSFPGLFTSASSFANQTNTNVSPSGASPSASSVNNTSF
EBV gp42 inh: Epstein-Barr virus gp42 inhibitors, primary screen, biochemical, uHTS, fluorescence polarization; Fluorescence polarization binding assay, mP read-out; inhibition, % (tested at 21.74 µM); 220,000 compounds, 0.42% hits; AID 1085, 2008; in the data active means inhibition above about 50%
Target sequence (Q1HVG2 whole entry, looked up): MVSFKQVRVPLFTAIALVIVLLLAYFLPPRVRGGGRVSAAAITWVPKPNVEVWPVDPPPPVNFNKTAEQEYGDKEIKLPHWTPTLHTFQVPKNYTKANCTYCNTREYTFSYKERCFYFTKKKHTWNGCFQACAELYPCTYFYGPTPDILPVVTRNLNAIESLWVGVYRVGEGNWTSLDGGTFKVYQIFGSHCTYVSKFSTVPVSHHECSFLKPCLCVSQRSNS
MCL1-BIM inh: inhibitors of MCL1 binding to BIM-BH3, primary screen, biochemical, fluorescence polarization. GST-MCL1 / FITC-Bim-BH3 fluorescence polarization. 320,000 compounds, 0.68% hits. inhibition, % at 10.9 µM. AID 2057, 2009;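 active means inhibition above the mean inhibition of all tested compounds plus 3 SD, set per campaign, cut at about 40% in these data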;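 further: higher means more loss of mP so more displacement of Bim peptide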
BCLXL inh confirm: Bcl-xL inhibitors blocking Bim BH3 binding, confirmation, counter-screen for MCL1 inhibitor project, biochemical, fluorescence polarization | shares compounds with MCL1-BIM inh | GST-Bcl-xL / FITC-Bim BH3 peptide FP binding | inhibition, % at 10.9 µM | 1,700 compounds, 54% hits | AID 2166, 2009;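 active means inhibition above a cutoff equal to the mean inhibition of all tested compounds plus 3 SD, cut at about 30% in these data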
MCL1 inh confirm: inhibitors of MCL1 binding to BIM-BH3, confirmation, biochemical, fluorescence polarization, triplicate; shares compounds with MCL1-BIM inh; GST-MCL1 / FITC-Bim-BH3 fluorescence polarization; inhibition, % at 10.9 µM; 1,700 compounds, 61% hits;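 active means inhibition above the average of all tested compounds plus 3 SD, cut at about 40% in these data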
Each line names hits and unclear results; the compound was inactive in the other large screens (follow-up assays come after a bar, where shown). Shown are actives, neighbours in structure and some others; about 1.3% of the full set was active somewhere.

NC(=O)c1ccsc1NC(=O)Cc1ccc([N+](=O)[O-])cc1	none (no result: MEX-5 binding)
COC(=O)C1=C(C)N(CCCC(=O)O)C(=O)NC1c1cc2c(cc1[N+](=O)[O-])OCO2 (centres undefined)	BCLXL inh 54, MCL1-BIM inh 52 | BCLXL inh confirm inactive | MCL1 inh confirm inactive
O=C1CC(/C=C/c2ccco2)=Nc2ccccc2N1	BCLXL inh 49.6, MCL1-BIM inh 60.2 | BCLXL inh confirm 32.3 | MCL1 inh confirm 45.0
CC(C)N1CC=C2C(C#N)=C(N)C(C#N)(C#N)[C@H](c3ccoc3)[C@H]2C1	BCLXL inh 157.6, MEX-5 binding inconclusive, GLD-1 RNA inh 85.0, EBV gp42 inh 129.7, MCL1-BIM inh 183.2 | BCLXL inh confirm 78.4 | MCL1 inh confirm 100.1
CCN(CC)CCCn1c2c(c(SCC(=O)Nc3ccc4c(c3)OCO4)nc1=O)CCC2	none (no result: EBV gp42 inh)
O=C(/C=C1\NC2(CCCC2)Cc2ccccc21)C(=O)N/N=C/c1ccc(O)c(O)c1	MCL1-BIM inh 41.6 | BCLXL inh confirm 30.7 | MCL1 inh confirm 43.0
CC(=O)Nc1cccc(NC(=O)Cc2cccs2)c1	none (no result: EBV gp42 inh)
CC(C)CN(C(=O)COC(=O)c1cc2c(s1)CCC2)C1CCS(=O)(=O)C1 (centres undefined)	MCL1-BIM inh 42 | BCLXL inh confirm inactive | MCL1 inh confirm inactive
Cc1ccc([C@@H]2C3COCC=C3C(C#N)=C(N)C2(C#N)C#N)o1 (some centres undefined)	BCLXL inh 96, GLD-1 RNA inh 78, MCL1-BIM inh 105 | BCLXL inh confirm 71 | MCL1 inh confirm 74
CCCN1CCC2(CC1)C(C#N)=C(N)Oc1c2sc2nc(C)cc(C)c12	BCLXL inh 69, MCL1-BIM inh 70 | BCLXL inh confirm 45 | MCL1 inh confirm 46
COc1c(CC=C(C)C)cc(C2CC(=O)c3c(O)cc(O)cc3O2)c(CC=C(C)C)c1O (centres undefined)	none (no result: EBV gp42 inh)
O=C(NCCc1ccccc1)c1ccc(=O)oc1	none
Cc1cc(C(=O)O)ccc1-n1c(C)ccc1C	BCLXL inh 47, MEX-5 binding -88, MCL1-BIM inh 98 | BCLXL inh confirm 89 | MCL1 inh confirm 141
Cc1ccccc1NC(=O)CSc1ccsc1[N+](=O)[O-]	EBV gp42 inh 70, MCL1-BIM inh 67 | BCLXL inh confirm 32 | MCL1 inh confirm 90
O=c1c(Cc2ccc(F)cc2)c(O)ccn1Cc1cccc(Cl)c1	none
Cc1ccc2nc(Nc3nc(C)cc(-c4ccccc4)n3)[nH]c(=O)c2c1	none
O=Cc1cccc(OC(=O)/C=C/c2ccco2)c1	MCL1-BIM inh 50 (no result: EBV gp42 inh) | BCLXL inh confirm inactive | MCL1 inh confirm 52
Fc1ccc(Nc2cccc3nccnc23)cc1	none
COC(=O)\C(C(C)=O)=C(/C=C/C=C/C=C/N(C)C)N(C)C	MCL1-BIM inh 50 (no result: MEX-5 binding) | BCLXL inh confirm inactive | MCL1 inh confirm inactive
COc1ccc([N+](=O)[O-])cc1COc1cc(C)cc2oc(=O)cc(-c3ccccc3)c12	none
CCCCN(C(=O)c1cccc(-n2cccc2)c1)c1c(N)n(CCC)c(=O)[nH]c1=O	MCL1-BIM inh 55 (no result: EBV gp42 inh) | BCLXL inh confirm inactive | MCL1 inh confirm 51
CCOc1ccc(N/C(=C(/C(Cl)=C(Cl)Cl)[N+](=O)[O-])n2cncn2)cc1	BCLXL inh 92, MEX-5 binding -49, GLD-1 RNA inh 55, MCL1-BIM inh 93 | BCLXL inh confirm 121 | MCL1 inh confirm 156
COc1ccc(C)cc1NC(=O)CCS(=O)(=O)c1cc2c(cc1Cl)NC(=O)CO2	none (no result: EBV gp42 inh)
O=c1[nH]cnc2sc3c(c12)CN(Cc1ccccc1)CC3	BCLXL inh 73, MCL1-BIM inh 58 (no result: EBV gp42 inh) | BCLXL inh confirm inactive | MCL1 inh confirm inactive
NC1=NC(=O)/C(=C/c2c(OS(=O)(=O)c3ccc(Cl)cc3)ccc3ccccc23)S1	none
CCCn1c(=O)c2ccccc2n2c(SCc3cc(=O)oc4ccc5ccccc5c34)nnc12	BCLXL inh 35, GLD-1 RNA inh 31, MCL1-BIM inh 40 | BCLXL inh confirm inactive | MCL1 inh confirm inactive
C/C(=C\c1ccccc1)C1Nc2cccc3cccc(c23)N1	MCL1-BIM inh 41 (no result: MEX-5 binding, EBV gp42 inh) | BCLXL inh confirm inactive | MCL1 inh confirm inactive
O=C(CC12CC3CC(CC(C3)C1)C2)Nc1ccccc1N1CCOCC1	none
Cc1ccc(N(CC(=O)NCc2ccco2)C(=O)CNS(=O)(=O)c2ccccc2)c(C)c1	MCL1-BIM inh 42 (no result: EBV gp42 inh) | BCLXL inh confirm inactive | MCL1 inh confirm inactive
COc1ccc(/C=C2\SC(=S)N(CCCC(=O)Nc3cc(C)on3)C2=O)cc1OC	MEX-5 binding inconclusive (no result: EBV gp42 inh)
CC(=O)Nc1ccc(S(=O)(=O)Nc2nc3ccccc3nc2Sc2nncn2C)cc1	BCLXL inh 78, GLD-1 RNA inh 37, MCL1-BIM inh 78 | BCLXL inh confirm 41 | MCL1 inh confirm 47
O=C(O)c1ccc(-n2cccc2/C=C2/SC(=O)N(CC(=O)N3CCCC3)C2=O)cc1	MCL1-BIM inh 55 (no result: EBV gp42 inh) | BCLXL inh confirm inactive | MCL1 inh confirm 50
CN(C)c1ccc(NC2=C(Cl)C(=O)c3ccccc3C2=O)cc1	MCL1-BIM inh 41 | BCLXL inh confirm 32 | MCL1 inh confirm inactive
COc1ccc(Br)cc1C(=O)Nc1ccc(N2CCCC2)cc1	MCL1-BIM inh 46 (no result: EBV gp42 inh) | BCLXL inh confirm inactive | MCL1 inh confirm inactive
CC(/C=N/NC(=O)c1nnn(-c2nonc2N)c1C(C)C)=C\c1ccco1	none (no result: EBV gp42 inh)
O=C(NCCc1ccccc1)c1ccc2nc(-c3ccco3)c(-c3ccco3)nc2c1	EBV gp42 inh 55, MCL1-BIM inh 40 | BCLXL inh confirm 42 | MCL1 inh confirm 75
Cc1cccc(NC(=S)NNC(=O)c2cc3c(s2)CCC(C)C3)c1C (centres undefined)	none

Bioassay records (PubChem)
